The record followed here is PubChem BioAssay (NCATS).

The conditions of assay [1]: Ebola virus entry assay, green fluorescence channel.
For assay [2] the following is noted: Ebola virus entry assay, blue channel fluorescence.
The conditions of assay [3]: Ebola virus entry assay, green fluorescence channel. This is another data set of the same source.
The conditions of assay [4]: Ebola virus entry assay, ratio channel readout.
The conditions of assay [5]: Ebola virus entry assay, blue channel fluorescence. This is another data set of the same source.
For assay [6] the following is noted: Ebola virus entry assay, ratio channel.
For assay [7] the following is noted: Ebola virus entry assay, blue channel fluorescence. This is another data set of the same source.
The conditions of assay [8]: Ebola virus entry assay, reporter ratio channel; AC50: Channel type: primary unless noted; outcome: Channel type: primary unless noted.
For assay [9] the following is noted: Ebola virus entry assay, blue channel (ratio component).

Unmarked numbers belong to inactive results. For part of these data: Results with a measured potency or affinity are listed apart. The source made the active and inactive calls.
For efficacy in this document: 0% is about no effect.

As for `Cc1nc2n(c(=O)c1CCN1CCC(c3noc4cc(F)ccc34)CC1)CCCC2`, in assay [1], the efficacy was 54.5%. The compound was classed as inactive in assay [2], in assay [3], in assay [4], in assay [5], in assay [6] and in assay [7]. Also, the result in [8] and in assay [9] was inactive.

In the case of `C[C@H]1c2cccc(O)c2C(O)=C2C(=O)[C@]3(O)C(O)=C(C(N)=O)C(=O)[C@@H](N(C)C)[C@@H]3[C@@H](O)[C@@H]21`, in assay [1], the efficacy was 76.6%. In addition, the result in assay [2], in assay [3], in [4] and in [7] was inactive. In addition, the AC50 in [5] was 25.1 µM (active); in [6], 20 µM (active); in assay [8], 20 µM (active).

On to `CC(C)(C)NC(=O)[C@H]1CC[C@H]2[C@@H]3CC[C@H]4NC(=O)C=C[C@]4(C)[C@H]3CC[C@]12C`, for which the efficacy in [1] was 71.8%. Further, the result in [2], in [3], in assay [4], in assay [5], in assay [6] and in assay [7] was inactive. Also, the outcome in [8] and in assay [9] was inactive.

Take `CCC(=O)O[C@H]1[C@H](O[C@@H]2[C@@H](C)[C@H](O[C@H]3C[C@@](C)(OC)[C@@H](O)[C@H](C)O3)[C@@H](C)C(=O)O[C@H](CC)[C@@](C)(O)[C@H](O)[C@@H](C)C(=O)[C@H](C)C[C@@]2(C)O)O[C@H](C)C[C@@H]1N(C)C`: the efficacy in assay [1] is 131%. The call in [2], in [3] and in [4] was inactive. For the same compound, the AC50 in [5] is 14.1 µM (active); in [6], 11.2 µM (active); in assay [8] it was 11.2 µM (active).

For the compound `N=C(N)c1ccc(OCCCCCOc2ccc(C(=N)N)cc2)cc1`, the efficacy in [1] is 22.7%. Moreover, the call in assay [2], in assay [3], in [4], in assay [5], in [6] and in [7] was inactive. In addition, the outcome in assay [8] and in assay [9] was inactive.

`CCC(=O)C(CC(C)N(C)C)(c1ccccc1)c1ccccc1` (stereo unspecified): the efficacy in assay [1] is 118%. For the same compound, the call in [2], in assay [3] and in assay [4] was inactive. Besides, the AC50 in assay [5] is 10 µM (active); in assay [6] it was 7.94 µM (active); in assay [8] it was 7.94 µM (active).

As for `O=C1CCc2cc(OCCCCc3nnnn3C3CCCCC3)ccc2N1`, the efficacy in assay [1] is 80.2%. Besides, the call in [2], in assay [3], in [4], in assay [5], in [6] and in assay [7] was inactive. For the same compound, the outcome in [8] and in assay [9] was inactive.

Turning to `CN(C)c1ccc(O)c2c1C[C@H]1C[C@H]3[C@H](N(C)C)C(=O)C(C(N)=O)=C(O)[C@@]3(O)C(=O)C1=C2O`, the efficacy in assay [1] is 116%. The call in [2], in [3], in [4], in assay [5], in assay [6] and in [7] was inactive. The result in [8] and in [9] was inactive.

On to `CC(=O)O[C@@]12CO[C@@H]1C[C@H](O)[C@@]1(C)C(=O)[C@H](O)C3=C(C)[C@@H](OC(=O)[C@H](O)[C@@H](NC(=O)OC(C)(C)C)c4ccccc4)C[C@@](O)([C@@H](OC(=O)c4ccccc4)[C@H]21)C3(C)C`, for which the efficacy in [1] is 57.5%. For the same compound, the compound was called inactive in [2], in assay [3], in [4], in assay [5], in assay [7] and in assay [9]. Also, the AC50 in assay [6] and in assay [8] was 20 µM (active) each time.

`CN(C)[C@@H]1C(=O)C(C(N)=O)=C(O)[C@@]2(O)C(=O)C3=C(O)c4c(O)ccc(Cl)c4[C@@H](O)[C@H]3C[C@@H]12`: in assay [1], the efficacy was 117%. The result in assay [2], in [3], in [4], in assay [5], in assay [7] and in assay [9] was inactive. For the same compound, the AC50 in [6] and in assay [8] was 28.2 µM (active) each time.

`O=C1Cc2cc(CCN3CCN(c4nsc5ccccc45)CC3)c(Cl)cc2N1`: the efficacy in [1] was 34%. Besides, the compound was called inactive in assay [2], in assay [3] and in [4]. The figures for the AC50 in [5], in assay [6] and in assay [8] were 22.4 µM (active), 17.8 µM (active) and 17.8 µM (active), respectively.

For `OCCOCCN1CCN(C(c2ccccc2)c2ccc(Cl)cc2)CC1` (stereo unspecified), the efficacy in [1] was 86%. Besides, the result in assay [2], in [3], in assay [4] and in assay [7] was inactive. For the same compound, the AC50 in assay [5] was 25.1 µM (active); in assay [6], 31.6 µM (active); in assay [8], 31.6 µM (active).

With `CN(C)CCOC(c1ccc(Cl)cc1)c1ccccn1` (stereo unspecified), in assay [1], the efficacy is 34.3%. The outcome in assay [2], in assay [3], in assay [4], in assay [6] and in [7] was inactive. The AC50 in assay [5] is 22.4 µM (active); in assay [8] it was 39.8 µM (active).

Take `CC#C[C@]1(O)CC[C@H]2[C@@H]3CCC4=CC(=O)CCC4=C3[C@@H](c3ccc(N(C)C)cc3)C[C@@]21C`: in assay [1], the efficacy was 23.8%. Besides, the call in assay [2], in [3], in [4], in assay [5], in assay [6] and in [7] was inactive. Besides, the outcome in assay [8] was inactive.

For `CN1CCN(CCCN2c3ccccc3Sc3ccc(C(F)(F)F)cc32)CC1`, in [1], the efficacy is -186%. For the same compound, the AC50 in [2] was 7.08 µM (active); in assay [5], 3.55 µM (active); in assay [6], 2.82 µM (active). The compound was called inactive in assay [3] and in assay [4]. Besides, in assay [8], the outcome is “inactive [Channel type: confirmation]”.

Consider `CO[C@H]1C=CO[C@@]2(C)Oc3c(C)c(O)c4c(O)c(c(/C=N/N5CCN(C)CC5)c(O)c4c3C2=O)NC(=O)/C(C)=C\C=C[C@H](C)[C@H](O)[C@@H](C)[C@@H](O)[C@@H](C)[C@H](OC(C)=O)[C@@H]1C`, for which the efficacy in [1] is 60.3%. The result in [2], in [3], in [4], in assay [5], in [6] and in assay [7] was inactive. Besides, the outcome in assay [8] and in assay [9] was inactive.

For `C[C@]12C/C(=C/O)C(=O)C[C@@H]1CC[C@@H]1[C@@H]2CC[C@@]2(C)[C@H]1CC[C@]2(C)O`, the efficacy in assay [1] is 90.8%. Besides, the outcome in [2], in assay [3], in assay [4], in assay [5], in [7] and in assay [9] was inactive. Besides, the AC50 in assay [6] and in assay [8] was 14.1 µM (active) in each case.

The AC50 is the concentration at which the activity in the assay is half-maximal.
